{
  "source": "PubChem BioAssay (EPA / NIEHS)",
  "note": "A structure can be active in one record and inactive in another. Active and inactive are the calls of the source. How the source made its calls: active means hit-call score of the fitted dose curve at least 0.9, where 1 is the maximum; inactive means score below 0.9.",
  "data": [
    {"read-out": "Transforming growth factor beta 1 (TGFb1), TGFB1 (gene 7040)", "experiment": "BSK_BE3C_TGFb1: BioMAP Diversity Plus: BE3C Assay for Transforming growth factor beta 1 (TGFb1) Biomarker Activity (AID 2283036)", "conditions": "primary human bronchial epithelial cells; actives raise or lower the signal", "method": "BSK_BE3C is a cell-based, multiplexed-readout assay that uses bronchial epithelial cell, a human lung primary cell, with measurements taken at 24 hours after chemical dosing in a 96-well plate.BSK_BE3C_TGFb1 is an assay component measured in the BSK_BE3C assay. It measures TGF-b1 antibody related to regulation of gene expression using ELISA technology.Data from the assay component BSK_BE3C_TGFb1 was analyzed into 1 assay endpoint. This assay endpoint, BSK_BE3C_TGFb1, was analyzed with bidirectional fitting relative to DMSO as the negative control and baseline of activity. Using a type of binding reporter, gain or loss-of-signal activity can be used to understand changes in the signaling as they relate to the gene TGFB1. Furthermore, this assay endpoint can be referred to as a primary readout, because this assay has produced multiple assay endpoints where this one serves a signaling function. To generalize the intended target to other relatable targets, this assay endpoint is annotated to the growth factor intended target family, where the subfamily is transforming growth factor beta.\nThe levels of cell surface (or secreted, indicated by the prefix \"s\") biomarker endpoints were measured by ELISA. Overt cytotoxicity to cells in confluent adherent cultures (all systems other than the BT system) was assessed by measuring total protein levels using sulforhodamine B (SRB) staining in parallel cultures at the time of biomarker measurements, indicated as SRB endpoints. For proliferation assays for adherent cell types, individual cell types are cultured at sub-confluence and relative cell numbers quantified by SRB staining at time points optimized for each system (48 h: 3C and CASM3C systems; 72 h: BT and HDF3CGF systems; 96 h: SAg system). SRB was performed by staining cells with 0.1% SRB after fixation with 10% TCA and reading wells at 560 nm.Viability and proliferation of PBMC (T cells) was quantified by Alamar Blue reduction for the SAg and BT systems. For PBMC viability (referred to as PBMC Cytotoxicity within the assay endpoint names), cells were plated (75,000/well in a 96-well plate) and then chemical samples added for 1 h before addition of activators, SEB and TSST-1 (20 ng/mL final concentration each). Cells were incubated for 90 h. Then, Alamar Blue (20 uL/well) (Invitrogen, Cat DAL1100) was added for 6 h, and the plates were read with a fluorescence microplate reader at 546/580 nm (excitation/emission). For PBMC proliferation, cells were plated and activated as above but incubated for only 16 h prior to addition of Alamar Blue. Plates were read after 6 h.", "values": [
      {"smiles": "C1CC2OC2CC1C1CO1", "note": "(stereo not given)", "outcome": "inactive"},
      {"smiles": "Clc1ccc(C(c2ccccc2Cl)C(Cl)(Cl)Cl)cc1", "note": "(stereo not given)", "outcome": "inactive"},
      {"smiles": "O=S(=O)(O)C(F)(F)C(F)(F)C(F)(F)C(F)(F)F", "outcome": "inactive"},
      {"smiles": "Oc1ccc(Cl)cc1Cl", "outcome": "inactive"},
      {"smiles": "Cc1ccc(O)c(C)c1", "outcome": "inactive"},
      {"smiles": "NS(=O)(=O)C(F)(F)C(F)(F)C(F)(F)C(F)(F)C(F)(F)C(F)(F)C(F)(F)C(F)(F)F", "AC50": "10.5 µM (active)"},
      {"smiles": "Oc1c(Cl)c(Cl)c(Cl)c(Cl)c1Cl", "AC50": "9.53 µM (active)", "outcome": "inactive"},
      {"smiles": "CC(C)C(=O)OCC(C)(C)C(OC(=O)C(C)C)C(C)C", "note": "(stereo not given)", "outcome": "inactive"},
      {"smiles": "Clc1ccc(C(Cl)(Cl)Cl)cc1", "outcome": "inactive"},
      {"smiles": "CCNc1nc(NC(C)C)nc(SC)n1", "outcome": "inactive"},
      {"smiles": "CCCCCCCCOC(=O)c1ccccc1C(=O)OCCCCCCCC", "outcome": "inactive"},
      {"smiles": "CC(c1ccc(O)cc1)(c1ccc(O)cc1)c1ccc(O)cc1", "AC50": "1.92 µM (active)"},
      {"smiles": "O=C(O)C(F)(F)C(F)(F)C(F)(F)C(F)(F)C(F)(F)C(F)(F)C(F)(F)C(F)(F)C(F)(F)F", "AC50": "10 µM (active)"},
      {"smiles": "ClC(Cl)=C(c1ccc(Cl)cc1)c1ccc(Cl)cc1", "outcome": "inactive"},
      {"smiles": "ClC1=C(Cl)[C@]2(Cl)[C@@H]3[C@@H](Cl)[C@H]4O[C@H]4[C@@H]3C1(Cl)C2(Cl)Cl", "outcome": "inactive"},
      {"smiles": "CCC(=O)O[C@H]1CC[C@H]2[C@@H]3CCC4=CC(=O)CC[C@]4(C)[C@H]3CC[C@]12C", "outcome": "inactive"},
      {"smiles": "Cc1cc(O)ccc1Cl", "outcome": "inactive"},
      {"smiles": "c1cc2ccc3cccc4ccc(c1)c2c34", "outcome": "inactive"},
      {"smiles": "C[C@]12CCC(=O)C=C1CC[C@@H]1[C@@H]2CC[C@@]2(C)[C@H]1CC[C@]2(C)O", "outcome": "inactive"},
      {"smiles": "COS(=O)(=O)OC", "outcome": "inactive"},
      {"smiles": "Clc1ccc(Cl)cc1", "outcome": "inactive"},
      {"smiles": "Sc1ccccc1", "outcome": "inactive"},
      {"smiles": "CC#Cc1cc(C)nc(Nc2ccccc2)n1", "outcome": "inactive"},
      {"smiles": "CN(C)c1nc(=O)n(C2CCCCC2)c(=O)n1C", "outcome": "inactive"},
      {"smiles": "C=CC(=O)NCNC(=O)C=C", "outcome": "inactive"},
      {"smiles": "ClC1=C(Cl)[C@]2(Cl)[C@@H]3[C@@H]4C[C@@H]([C@H]5O[C@@H]45)[C@@H]3[C@@]1(Cl)C2(Cl)Cl", "outcome": "inactive"},
      {"smiles": "Cc1ccccc1O", "outcome": "inactive"},
      {"smiles": "O=C(N[C@H]1CN2CCC1CC2)c1cc2ccoc2cn1", "outcome": "inactive"},
      {"smiles": "CCSC(=O)N(CC)C1CCCCC1", "outcome": "inactive"},
      {"smiles": "CCC(C)(c1ccc(O)cc1)c1ccc(O)cc1", "outcome": "inactive"},
      {"smiles": "O=S(=O)(O)C(F)(F)C(F)(F)C(F)(F)C(F)(F)C(F)(F)C(F)(F)F", "outcome": "inactive"},
      {"smiles": "CC(C)(O)C(=O)Nc1ccc([N+](=O)[O-])c(C(F)(F)F)c1", "outcome": "inactive"},
      {"smiles": "CCCN(CCC)N=O", "outcome": "inactive"},
      {"smiles": "CN(C)CCO", "outcome": "inactive"},
      {"smiles": "O=NN(c1ccccc1)c1ccccc1", "outcome": "inactive"},
      {"smiles": "Cc1ccccc1CO[C@@H]1C[C@@]2(C(C)C)CC[C@]1(C)O2", "outcome": "inactive"},
      {"smiles": "ClC1=C(Cl)[C@]2(Cl)[C@@H]3[C@H]4C[C@H]([C@@H]5O[C@H]45)[C@@H]3[C@@]1(Cl)C2(Cl)Cl", "outcome": "inactive"},
      {"smiles": "Cc1ccccc1[N+](=O)[O-]", "outcome": "inactive"},
      {"smiles": "CCC(C)c1cc([N+](=O)[O-])cc([N+](=O)[O-])c1O", "note": "(stereo not given)", "AC50": "0.911 µM (active)"}
    ]}
  ]
}
